For some of these results: Potency and affinity values are given separately. Calls of active or inactive are those of the source.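 Rule for the calls, unless noted: active = fluorescence ratio normalized to control raised more than 50% in primary screen plus both repeat runs; inactive = the rest.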
Legend:
[1] = system: TRPC4 beta (transient receptor potential cation channel C4), mouse; experiment: TRPC4 cation channel opening, retest – cell-based, Fluo4 calcium, HEK293 TRPC4beta/mu-opioid, duplicates, 10 µM, confirmation (AID 2426); conditions: Fluo4 calcium fluorescence, at 10 µM; hits give high values
[2] = system: transient receptor potential cation channel C4 beta (TRPC4), mouse; experiment: TRPC4 cation channel opening, second retest – cell-based, second round, Fluo4, HEK293 TRPC4beta/mu-opioid, 1 µM, confirmation (AID 2461;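 active = primary screen active and over 50% activation in each of two duplicate runs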); conditions: Fluo4 calcium fluorescence, at 1 µM; hits give high values
[3] = system: TRPC4 (transient receptor potential cation channel C4 beta), mouse; experiment: potentiation of DAMGO EC20 TRPC4 response – cell-based, second round, Fluo-4, HEK293 TRPC4beta/mu-opioid, 1 µM, confirmation (AID 2554;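 active = primary screen hit whose fluorescence ratio, in both repeats, exceeds the weak agonist control mean by 3 SD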); conditions: DAMGO EC20, Fluo-4 calcium flux, at 1 µM; hits give high values
[4] = system: TRPC4 beta (transient receptor potential cation channel C4), mouse; experiment: potentiation of DAMGO EC20 TRPC4 response – cell-based, Fluo-4, HEK293 TRPC4beta/mu-opioid, confirmation (AID 2555;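 active = primary screen hit whose calcium fluorescence ratio, in both repeats, exceeds the weak agonist control mean by 3 SD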); conditions: DAMGO EC20, Fluo-4 calcium flux, at 10 µM; hits give high values
[5] = biological target: Short transient receptor potential channel 4 (Mus musculus) (UniProt Q9QUQ5); experiment: blockers of DAMGO-evoked TRPC4 calcium flux – cell-based, Fluo4, HEK293 TRPC4beta/mu-opioid, confirmation (AID 2636;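 active = calcium signal cut by more than 3 SD below the full-agonist control yet still positive, in both repeats and the earlier primary screen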); conditions: at 10 µM; hits give high values
[6] = biological target: Short transient receptor potential channel 4 (Mus musculus) (UniProt Q9QUQ5); experiment: blockers of DAMGO-evoked TRPC4 calcium flux – cell-based, second round, Fluo4, HEK293 TRPC4beta/mu-opioid, 1 µM, confirmation (AID 2637;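 active = calcium signal ratio cut to more than 3 SD under the fully stimulated control mean yet still positive, in both repeats and the primary screen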;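 for inhibition: percent of integrated ratio relative to wells lacking test compound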); conditions: at 1 µM; hits give high values
[7] = biological target: Short transient receptor potential channel 4 (Mus musculus) (UniProt Q9QUQ5); experiment: calcium entry via TRPC4 opening agents – cell-based, HEK293 TRPC4/mu-opioid, Fluo-4 calcium, dose response (AID 434937;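 active = primary screen activator hit with a dose response curve and TRPC4 channel activation at any tested dose; inactive = no activation, no dose response, or not a primary hit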)
[8] = biological target: Short transient receptor potential channel 4 (Mus musculus) (UniProt Q9QUQ5); experiment: potentiation of DAMGO-evoked TRPC4 calcium signal – cell-based, HEK293 TRPC4/mu-opioid, Fluo-4 calcium, EC20 DAMGO, dose response (AID 434941;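 active = earlier screen potentiator hit that boosts the TRPC4 ion channel at some dose, with a dose response; inactive = no potentiation, no dose response, or not a prior hit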;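 note: calcium entry triggered by an EC20 dose of DAMGO at the co-expressed mu-opioid receptor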)
[9] = biological target: Short transient receptor potential channel 6 (Mus musculus) (UniProt Q61143); experiment: TRPC6 blockade by TRPC4 inhibitor hits – cell-based, HEK293, membrane potential dye, duplicate, selectivity assay for TRPC4 inhibitor project, confirmation (AID 434948;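 active = active in primary screen and both duplicates, each dropping signal beyond three positive-control SD with fluorescence still positive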); conditions: HEK293 TRPC6, membrane potential dye fluorescence, at 10 µM, stimulated with maximal-effect acetylcholine; hits give high values
[10] = biological target: Short transient receptor potential channel 6 (Mus musculus) (UniProt Q61143); experiment: TRPC6 opening by TRPC4 activator hits – cell-based, HEK293, membrane potential dye, duplicate, selectivity assay for TRPC4 activator project, confirmation (AID 434950;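 active = membrane potential signal rise above negative control mean plus 3 SD in both duplicates, also active in the earlier TRPC4 screen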;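 for activation: 0% = buffer only wells and 100% = acetylcholine maximal-effect wells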); conditions: HEK293 TRPC6, membrane potential fluorescence, at 10 µM; activation: hits give high values; outcome: activation
[11] = biological target: Short transient receptor potential channel 6 (Mus musculus) (UniProt Q61143); experiment: positive modulators of mouse TRPC6 channel – HEK293 cells, membrane potential dye, duplicate, selectivity assay for TRPC4 potentiator project, confirmation (AID 434952;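 active = compound raising the membrane signal above positive-control mean plus 3 SD in both repeats, and a primary screen hit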); conditions: HEK293 TRPC6, membrane potential dye fluorescence, at 10 µM, maximal acetylcholine added after compound; hits give high values
[12] = biological target: Short transient receptor potential channel 4 (Mus musculus) (UniProt Q9QUQ5); experiment: calcium flux activators in TRPC4/5HT1a cells, counter-screen for TRPC4 activator project, cell-based, second counter screen, HEK293 TRPC4/5HT1a, Fluo-4 (AID 434977;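 active = calcium signal rise above buffer-control mean plus 5 SD in both duplicates, and also a hit in the primary screen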); conditions: Fluo-4 calcium flux, at 10 µM; hits give high values
[13] = serotonin-gated TRPC4 signal block – cell-based, second counter screen, HEK293 TRPC4/5HT1a, Fluo-4, counter-screen for TRPC4 inhibitor project, confirmation (AID 434978;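 active = primary screen active whose calcium signal fell more than 3 SD beyond the full-serotonin control mean in both duplicate plates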;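 for outcome: serotonin given first at submaximal then at maximal dose after compound preincubation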); conditions: Fluo-4 calcium flux, at 10 µM, serotonin added to trigger calcium flux; hits give high values
[14] = system: TRPC4 (mouse), co-expressed with 5HT1a in HEK293; experiment: enhancement of serotonin-evoked TRPC4 response – cell-based, second counter screen, HEK293 TRPC4/5HT1a, Fluo-4, counter-screen for TRPC4 potentiator project, confirmation (AID 434979;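 active = signal rise over 3 SD above mean of control wells given weak agonist, in both repeats and first screen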); conditions: Fluo-4 calcium flux, at 10 µM, serotonin added at its EC20 dose; hits give high values
[15] = nonspecific calcium rise without TRPC4 – cell-based, HEK293 mu-opioid receptor line, counter-screen for TRPC4 activator project, confirmation (AID 449723;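 active = hit in primary screen, with calcium signal over 5 SD above buffer well mean in both duplicates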;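 note: counter screen cells carry the mu-opioid receptor alone and lack TRPC4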); conditions: HEK293 mu-opioid cells, Fluo-4 calcium fluorescence, at 10 µM; hits give high values
[16] = nonspecific potentiation of DAMGO calcium response – cell-based, HEK293 mu-opioid receptor line, counter-screen for TRPC4 allosteric potentiator project, confirmation (AID 449724;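 active = calcium signal rise more than 3 SD above the low-dose agonist control mean, in both duplicate plates and the primary screen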); conditions: HEK293 mu-opioid receptor cells, Fluo-4 calcium flux, at 10 µM, compound added before EC20 DAMGO stimulus; hits give high values

Chain of Short transient receptor potential channel 6 (Mus musculus) (Q61143 whole entry, looked up): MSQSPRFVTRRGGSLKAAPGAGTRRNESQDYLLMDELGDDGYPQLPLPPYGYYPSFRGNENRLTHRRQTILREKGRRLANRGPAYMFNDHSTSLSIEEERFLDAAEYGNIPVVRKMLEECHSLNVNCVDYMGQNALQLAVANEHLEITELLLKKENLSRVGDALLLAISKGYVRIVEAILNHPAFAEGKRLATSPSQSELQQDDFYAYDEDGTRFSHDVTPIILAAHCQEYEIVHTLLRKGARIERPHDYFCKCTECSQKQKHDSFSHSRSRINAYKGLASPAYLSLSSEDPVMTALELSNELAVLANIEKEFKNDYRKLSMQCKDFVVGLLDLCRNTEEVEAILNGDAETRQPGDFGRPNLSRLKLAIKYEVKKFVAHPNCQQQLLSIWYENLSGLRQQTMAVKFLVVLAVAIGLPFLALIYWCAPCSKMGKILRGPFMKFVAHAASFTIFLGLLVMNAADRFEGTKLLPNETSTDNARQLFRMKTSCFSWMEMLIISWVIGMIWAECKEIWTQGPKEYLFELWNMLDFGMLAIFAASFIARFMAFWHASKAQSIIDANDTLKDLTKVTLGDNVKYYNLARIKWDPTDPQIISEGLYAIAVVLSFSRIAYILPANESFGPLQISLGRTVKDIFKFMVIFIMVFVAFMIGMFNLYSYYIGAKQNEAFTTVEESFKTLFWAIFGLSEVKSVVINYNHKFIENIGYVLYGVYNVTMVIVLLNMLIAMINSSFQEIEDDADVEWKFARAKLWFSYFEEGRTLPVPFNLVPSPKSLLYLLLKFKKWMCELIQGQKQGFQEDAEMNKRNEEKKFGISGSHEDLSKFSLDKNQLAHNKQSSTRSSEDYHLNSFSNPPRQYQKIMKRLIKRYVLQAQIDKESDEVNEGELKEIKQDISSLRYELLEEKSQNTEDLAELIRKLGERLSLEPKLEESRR
Chain of Short transient receptor potential channel 4 (Mus musculus) (Q9QUQ5 whole entry, looked up): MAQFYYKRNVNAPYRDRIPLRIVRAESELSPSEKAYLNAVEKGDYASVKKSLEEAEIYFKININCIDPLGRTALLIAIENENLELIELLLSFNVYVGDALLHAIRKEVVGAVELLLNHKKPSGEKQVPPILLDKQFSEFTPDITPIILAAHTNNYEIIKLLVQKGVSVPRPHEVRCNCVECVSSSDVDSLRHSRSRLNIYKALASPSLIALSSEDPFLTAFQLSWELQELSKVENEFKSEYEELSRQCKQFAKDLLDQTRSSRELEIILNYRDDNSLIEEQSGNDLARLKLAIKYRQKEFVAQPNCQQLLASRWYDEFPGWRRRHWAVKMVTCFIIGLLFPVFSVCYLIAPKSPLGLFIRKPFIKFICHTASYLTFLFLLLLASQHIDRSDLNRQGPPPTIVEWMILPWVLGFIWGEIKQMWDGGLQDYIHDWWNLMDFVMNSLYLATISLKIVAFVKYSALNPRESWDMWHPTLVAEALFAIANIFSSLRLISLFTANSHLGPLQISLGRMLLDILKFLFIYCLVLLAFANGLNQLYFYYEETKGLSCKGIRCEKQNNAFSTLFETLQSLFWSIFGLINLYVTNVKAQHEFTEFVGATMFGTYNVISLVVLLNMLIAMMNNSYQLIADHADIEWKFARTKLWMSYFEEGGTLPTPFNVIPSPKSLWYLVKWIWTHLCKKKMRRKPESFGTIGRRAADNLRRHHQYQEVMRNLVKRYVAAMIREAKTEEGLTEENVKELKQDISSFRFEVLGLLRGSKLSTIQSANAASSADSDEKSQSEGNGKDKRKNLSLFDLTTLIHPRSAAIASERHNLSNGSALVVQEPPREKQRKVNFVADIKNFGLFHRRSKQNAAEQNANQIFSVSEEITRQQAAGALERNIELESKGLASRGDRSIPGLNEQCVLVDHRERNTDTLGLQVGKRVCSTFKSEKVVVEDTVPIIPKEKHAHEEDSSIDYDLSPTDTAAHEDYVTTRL

COc1cc(/C=C2\SC(=S)N(NS(=O)(=O)c3ccc(C)cc3)C2=O)cc(OC)c1OC
inactive: outcome [1] | outcome [2] | outcome [3] | outcome [4] | outcome [6] | outcome [7] | outcome [8] | outcome [9] | outcome [10] | outcome [11] | outcome [12] | outcome [14] | outcome [15] | outcome [16]
active: inhibition [5] 95% | inhibition [13] 34.5%

CN(C)c1ccc(NC(=O)CN2C3CCCC2CC(NC(=O)c2ccccc2)C3)cc1 (stereo unspecified)
inactive: outcome [1] | outcome [2] | outcome [3] | outcome [4] | outcome [6] | outcome [7] | outcome [8] | outcome [9] | outcome [10] | outcome [11] | outcome [12] | outcome [13] | outcome [14] | outcome [15] | outcome [16]
active: inhibition [5] 71%

CC(C)(C)Cc1nc2ccccc2n1CCc1ccccc1
inactive: outcome [1] | outcome [2] | outcome [3] | outcome [4] | outcome [7] | outcome [8] | outcome [9] | outcome [10] | outcome [11] | outcome [12] | outcome [14] | outcome [15] | outcome [16]
active: inhibition [5] 82% | inhibition [6] 64% | inhibition [13] 17.2%

c1ccn2cc(C34CC5CC(CC(C5)C3)C4)nc2c1
inactive: outcome [1] | outcome [2] | outcome [3] | outcome [4] | outcome [6] | outcome [7] | outcome [8] | outcome [9] | outcome [10] | outcome [11] | outcome [12] | outcome [14] | outcome [15] | outcome [16]
active: inhibition [5] 69% | inhibition [13] 41.3%

Cc1cc(Br)c(NC(=O)CN(C)CCOc2ccccc2)c(Br)c1
inactive: outcome [1] | outcome [2] | outcome [3] | outcome [4] | outcome [6] | outcome [7] | outcome [8] | outcome [9] | outcome [10] | outcome [11] | outcome [12] | outcome [14] | outcome [15] | outcome [16]
active: inhibition [5] 81% | inhibition [13] 45.2%

Fc1ccccc1CNCCC(Cc1ccccc1)c1ccc2c(c1)OCO2 (stereo unspecified)
inactive: outcome [1] | outcome [2] | outcome [3] | outcome [4] | outcome [5] | outcome [6] | outcome [7] | outcome [8] | outcome [9] | outcome [11] | outcome [12] | outcome [13] | outcome [14] | outcome [15] | outcome [16]
active: activation [10] 48%

c1ccc(Nc2n[nH]nc2-c2ccccc2)cc1
active: inhibition [5] 96% | inhibition [6] 60% | inhibition [13] 17.4%
inactive: outcome [1] | outcome [2] | outcome [3] | outcome [4] | outcome [7] | outcome [8] | outcome [9] | outcome [10] | outcome [11] | outcome [12] | outcome [14] | outcome [15] | outcome [16]

CCCn1c(NC(=O)c2cccc(S(=O)(=O)N3CCCC3)c2)nc2ccccc21
inactive: outcome [1] | outcome [2] | outcome [6] | outcome [7] | outcome [8] | outcome [9] | outcome [10] | outcome [11] | outcome [12] | outcome [13] | outcome [15] | outcome [16]
active: potentiation [3] 11% | potentiation [4] 64% | inhibition [5] 87% | potentiation [14] 24.4%

CN(C)c1ccc([N+](=O)[O-])cc1C(=O)NCC(c1ccco1)N(C)C (stereo unspecified)
inactive: outcome [1] | outcome [2] | outcome [3] | outcome [4] | outcome [6] | outcome [7] | outcome [8] | outcome [9] | outcome [10] | outcome [11] | outcome [12] | outcome [13] | outcome [14] | outcome [15] | outcome [16]
active: inhibition [5] 58%

CCOC(=O)c1c(NC(=O)C2CCCCC2C(=O)O)sc2c1CCCCC2 (stereo unspecified)
inactive: outcome [1] | outcome [2] | outcome [3] | outcome [4] | outcome [6] | outcome [7] | outcome [8] | outcome [9] | outcome [10] | outcome [11] | outcome [12] | outcome [14] | outcome [15] | outcome [16]
active: inhibition [5] 80% | inhibition [13] 42.6%

CCOC(=O)CSc1nc2c(sc(=S)n2-c2ccccc2OC)c(=O)n1-c1ccccc1OC
inactive: outcome [1] | outcome [2] | outcome [3] | outcome [4] | outcome [7] | outcome [8] | outcome [9] | outcome [10] | outcome [11] | outcome [12] | outcome [14] | outcome [15] | outcome [16]
active: inhibition [5] 71% | inhibition [6] 38% | inhibition [13] 31.3%

COc1cc2ccccc2c2c1CCCC2=O
active: inhibition [5] 85% | inhibition [13] 26.2%
inactive: outcome [1] | outcome [2] | outcome [3] | outcome [4] | outcome [6] | outcome [7] | outcome [8] | outcome [9] | outcome [10] | outcome [11] | outcome [12] | outcome [14] | outcome [15] | outcome [16]

CCOC(=O)C1(Cc2cccc(F)c2)CCN(Cc2c(C)nn(CC)c2C)CC1
inactive: outcome [1] | outcome [2] | outcome [3] | outcome [4] | outcome [6] | outcome [7] | outcome [8] | outcome [9] | outcome [10] | outcome [11] | outcome [12] | outcome [13] | outcome [14] | outcome [15] | outcome [16]
active: inhibition [5] 86%

O=C(NCCCN1CCN(c2cccc(Cl)c2)CC1)C1CCC(=O)N1Cc1ccccc1Cl (stereo unspecified)
inactive: outcome [1] | outcome [2] | outcome [3] | outcome [4] | outcome [7] | outcome [8] | outcome [9] | outcome [10] | outcome [11] | outcome [12] | outcome [14] | outcome [15] | outcome [16]
active: inhibition [5] 90% | inhibition [6] 52% | inhibition [13] 35.9%

C=CCOc1ccc(Br)cc1CNC(C)(C)CO
active: inhibition [5] 94% | inhibition [6] 39% | inhibition [13] 24.1%
inactive: outcome [1] | outcome [2] | outcome [3] | outcome [4] | outcome [7] | outcome [8] | outcome [9] | outcome [10] | outcome [11] | outcome [12] | outcome [14] | outcome [15] | outcome [16]

CCCCN(Cc1ccccc1)C(=O)C1CCN(Cc2sccc2C)CC1
inactive: outcome [1] | outcome [2] | outcome [3] | outcome [4] | outcome [7] | outcome [8] | outcome [9] | outcome [10] | outcome [11] | outcome [12] | outcome [14] | outcome [15] | outcome [16]
active: inhibition [5] 90% | inhibition [6] 46% | inhibition [13] 32.5%
